Screens: PubChem BioAssay, several laboratories
TMEM16A inh – blocks the mouse calcium-activated chloride channel TMEM16A. HEK293 TMEM16A/YFP iodide influx fluorescence, ionomycin. AID 588511. normalized B-score (activity score, 25-100; higher = stronger inhibition) at 10 µM. actives 1.2% (n = 310,000). Q8BHY3;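 active means ratio plate-corrected score three or more library SD toward inhibition, starting fluorescence score within five deviations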;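 further: score derived from kinetic fluorescence span divided by baseline fluorescence per well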
Target sequence (Q8BHY3 whole entry, looked up): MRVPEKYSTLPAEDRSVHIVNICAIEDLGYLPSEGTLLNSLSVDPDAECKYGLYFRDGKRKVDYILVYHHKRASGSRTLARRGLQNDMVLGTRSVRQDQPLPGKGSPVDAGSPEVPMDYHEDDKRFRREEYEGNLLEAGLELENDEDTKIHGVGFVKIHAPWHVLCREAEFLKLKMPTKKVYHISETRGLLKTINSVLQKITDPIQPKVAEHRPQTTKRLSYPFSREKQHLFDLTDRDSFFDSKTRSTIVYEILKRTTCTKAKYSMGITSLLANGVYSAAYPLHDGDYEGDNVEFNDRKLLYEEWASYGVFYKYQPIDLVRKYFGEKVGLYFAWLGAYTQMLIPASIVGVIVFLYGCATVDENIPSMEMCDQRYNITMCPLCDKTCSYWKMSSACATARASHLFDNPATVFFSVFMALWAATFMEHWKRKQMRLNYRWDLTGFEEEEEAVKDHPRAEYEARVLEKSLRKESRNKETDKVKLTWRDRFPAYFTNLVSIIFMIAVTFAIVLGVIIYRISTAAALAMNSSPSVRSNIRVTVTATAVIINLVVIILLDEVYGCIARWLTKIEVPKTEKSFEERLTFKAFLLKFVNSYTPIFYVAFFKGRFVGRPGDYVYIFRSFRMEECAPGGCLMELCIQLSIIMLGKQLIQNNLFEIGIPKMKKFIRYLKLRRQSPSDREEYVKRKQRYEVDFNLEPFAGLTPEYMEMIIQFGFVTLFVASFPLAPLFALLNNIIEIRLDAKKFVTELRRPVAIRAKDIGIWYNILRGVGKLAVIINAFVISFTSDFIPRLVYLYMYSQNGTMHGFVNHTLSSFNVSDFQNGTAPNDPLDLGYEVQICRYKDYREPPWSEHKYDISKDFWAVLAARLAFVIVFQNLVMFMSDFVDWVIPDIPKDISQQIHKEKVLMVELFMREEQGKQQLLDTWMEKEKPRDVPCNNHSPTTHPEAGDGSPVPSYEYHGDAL
ANO1 activ – mouse TMEM16A channel activation, primary screen. Q8BHY3. B-score at 10 µM. HEK293 TMEM16A/YFP-H148Q/I152L, iodide quench fluorescence; stronger effect = lower value. AID 623877. actives 0.3% (n = 340,000);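 active means fluorescence-ratio B-score plate-corrected deviation score at least 3 library SD below zero, with starting fluorescence score within 5 deviations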;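 further: channel opened by trigger with iodide after compound preincubation; score built on the fluorescence ratio of max minus min over baseline; more negative score means more quench and so TMEM16A activation or potentiation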
IDE act – boosts human insulin-degrading enzyme activity in HEK cells; P14735; FAbeta-B cleavage, fluorescence polarization; 0% vehicle, 100% cell-free pure enzyme wells; activation, % at 5.96 µM; actives 0.073% (n = 340,000); AID 493087;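 active means activation above the mean of all tested compounds plus 3 SD, set per screening campaign, cut at about 17% in these data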
IDE cell inh – inhibitors of human insulin-degrading enzyme in cells; P14735; HEK cells, FAbetaB cleavage, fluorescence polarization; inhibition, % at 5.59 µM; actives 0.41% (n = 320,000); AID 434962;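 active means percent inhibition above the average of all tested compounds plus 3 SD, set per screening campaign, cut at about 16% in these data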;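 further: IDE supplied by intact live HEK cells; FP after avidin binding of uncleaved biotin substrate so inhibition keeps polarization high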
CHT PAM – allosterically activates the human high affinity choline transporter; Q9GZV3; CHT-expressing cells, membrane potential dye, choline EC20; stronger effect = higher value; LV-AA mutant CHT in HEK293 cells; B-score at 10 µM; actives 0.49% (n = 310,000);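 active means initial fluorescence not abnormally high and integrated response B-score, plate-corrected, over 3 SD above library mean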
CHT inh – inhibits the human high affinity choline transporter. actives 0.86% (n = 310,000). B-score at 10 µM. Q9GZV3. CHT-expressing cells, membrane potential dye, choline response; stronger effect = lower value. AID 488975;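 active means B-score over 3 SD under the library average, and starting fluorescence ratio not unusually high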;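 further: choline stimulus applied at its EC90 after an EC20 pre-addition; B-score computed on integrated fluorescence ratio after choline addition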
CHT inh conf – confirmation of human choline transporter CHT inhibitors. shares compounds with CHT inh. CHT-expressing cells, choline membrane potential dye; LV-to-AA substituted CHT, HEK293 cells. CHT activity remaining % of control (stronger effect = lower value), % at 10 µM. actives 70% (n = 2,400). AID 493221;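 active means choline transporter activity left, mean of duplicates at 10 µM, below buffer-only control mean minus 3 SD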;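 further: depolarization triggered by choline at its EC90 following an EC20 pre-addition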
HEK293 MPD ctr – CHT inhibitor counter-screen hit in parental HEK293 cells; shares compounds with CHT inh; membrane potential dye, choline response; active = decrease or increase beyond buffer ±3SD; membrane potential ratio readout (active if shifted either direction beyond buffer ±3SD; no single direction) at 10 µM; actives 4% (n = 2,400); AID 493222;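 further: parental cells lack the transporter so any hit is non-specific; ratio is peak minus trough fluorescence over baseline after EC90 choline challenge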
A number is an active result; 0 = inactive; - = no result given. Rows were chosen to be rich in hits. Some 2.7% of all compounds tested hit in one or more screens of this group.

SMILES	TMEM16A inh	ANO1 activ	IDE act	IDE cell inh	CHT PAM	CHT inh	CHT inh conf	HEK293 MPD ctr
CC1CN(CC(=O)Nc2nc(-c3ccc(Cl)cc3)cs2)CC(C)O1 (configuration not stated)	0	0	0	0	0	0	-	-
CC(C)=NNC(=O)C1=NNC(=O)C1	0	0	-	0	0	0	-	-
CCN(CC)S(=O)(=O)c1cccc(-c2nnc(SCCCC(=O)c3ccccc3)o2)c1	0	0	0	0	0	0	-	-
CCOC(=O)c1c(NC(=O)CSc2ncn[nH]2)sc(C)c1C	0	0	0	0	0	-6.72	0	0
Cc1ccc2c(c1)N(CC(=O)NC1CCC(C)CC1)C(=O)CO2 (configuration not stated)	0	0	0	0	0	-5.9	0	0
CC[C@@H](C)C(NC(=O)OC(C)(C)C)c1cn([C@@H](CCCCNC(=O)OC(C)(C)C)C(=O)N2CCN(C(=O)OC(C)(C)C)CC2)nn1 (some centres not stated)	0	0	0	0	0	-11	0	0
CC1CCN(CCNC(=O)C2CCCN(c3ncnc4c3nc3n4CCCCC3)C2)CC1 (configuration not stated)	0	0	0	0	0	-10	32%	0
Cc1nn2c(NCCCN(C)C)c3c(nc2c1-c1ccccc1)CCCC3	0	0	0	0	0	0	-	-
CCn1c(CC(=O)Nc2ccc(F)cc2)nnc1SCC(=O)Nc1nncs1	0	0	0	0	0	0	-	-
COCCCNC(=O)Cc1ccc(S(=O)(=O)N2CCOCC2)s1	-	0	0	0	-	-	-	-
COc1cccc(/C=C(\C#N)c2nc3ccccc3[nH]2)c1OCC(=O)O	0	0	0	0	0	0	-	-
COC(=O)c1cc(C(=O)OC)cc(N2C(=O)CC(NNC(=O)c3ccc(C)cc3)C2=O)c1 (configuration not stated)	0	0	0	0	0	-5.36	0	0
O=c1[nH]c(=O)n(C2OC(CO)C(O)C2O)cc1N1CCOCC1 (configuration not stated)	-	0	0	-	-	-	-	-
Oc1cccc(C(O)CNCc2ccc(OCc3ccc(Cl)cc3Cl)cc2)c1 (configuration not stated)	0	0	0	0	0	-5.63	69.0%	0
Cc1ccc(C)c(OCC(=O)Nc2ccc(S(=O)(=O)Nc3ccccn3)cc2)c1C	0	0	0	0	0	-7.2	59%	0
CCN(CC)S(=O)(=O)c1cccc(C(=O)NNC(=O)C2=NN(c3ccccc3)C(=O)CC2)c1	0	0	0	0	0	0	-	-
C[C@@]12C(=O)N(Cc3ccccc3)CC(=O)N1[C@H](/C=C/c1ccccc1)[C@@H]1C(=O)N(c3ccccc3)C(=O)[C@@H]12	0	0	0	0	0	0	-	-
CCOc1ccc(OCc2ccc(C(=O)NC(C)C)o2)cc1	0	0	0	-	0	0	-	-
COc1ccccc1NS(=O)(=O)c1ccc(C)c(C(=O)NCC(c2ccco2)N2CCCCC2)c1 (configuration not stated)	0	0	0	0	0	-16	-4.8%	0
CC1=NC(C)(C)Cc2cc(C)c(C)cc21	0	0	0	0	0	-8.21	41.6%	0
C=Cn1cc[n+](CC(=O)c2ccc(Br)cc2)c1	0	0	0	0	0	-6.75	30.4%	0
O=c1[nH]cc(N=Cc2cc(Cl)cc(Cl)c2O)c(=O)[nH]1	0	0	0	0	0	-13	51%	0
C=CCNC(=O)c1ccc(C2SCC(=O)N2Cc2ccccc2)cc1 (configuration not stated)	0	0	0	0	0	-7	70%	0
O=C(NCCCN1CCOCC1)c1ccc2c(=O)n(-c3ccc(F)c(Cl)c3)c(=S)[nH]c2c1	0	0	0	0	0	-11	21%	0
CCC(C)[C@H](NC(=O)C1CC(=O)N(c2ccc3c(c2)OCO3)C1)C(=O)NC1CCCCC1 (some centres not stated)	0	0	0	0	0	0	-	-
SMILES	TMEM16A inh	ANO1 activ	IDE act	IDE cell inh	CHT PAM	CHT inh	CHT inh conf	HEK293 MPD ctr
CC1CCN(C(=O)c2ccc3c(c2NCCO)C(=O)c2ccccc2C3=O)CC1	0	0	0	0	0	-6.31	50.2%	2.25
CCN(CCn1cccn1)C(=O)CCc1nnc(C2CCCCC2)o1	0	0	0	0	0	0	-	-
Cc1ccc(NC(=O)COC(=O)CN2C(=O)COc3ccccc32)cc1	0	0	0	0	0	-5	43%	0
COc1cc(C(=O)NC2CC(C)(C)CC(C)(C)C2)ccc1OC1CCN(C(C)=O)CC1	0	0	0	-	0	-6.86	4.8%	0
COc1ccc(C(CNC(=O)c2cccc(S(=O)(=O)Nc3ccc(C)cc3)c2)N2CCCCC2)cc1 (configuration not stated)	0	0	0	0	0	-14	12%	0
CCCCC[C@@H](/C=C/C1C(=O)C=C[C@H]1C/C=C\CCCC(=O)OC)OC(C)=O (some centres not stated)	-	-	0	-	-	-	-	-
C(=N\n1cnnc1)/c1ccccn1	0	0	0	0	0	0	-	-
CCC(C)c1ccc(NC(=S)NC(C)C2CCCO2)cc1 (configuration not stated)	0	0	0	0	0	-8.32	47.1%	0
c1ccc(OCCCc2nc(-c3ccncc3)no2)cc1	0	0	0	0	0	0	59%	-8.4
CC(C)c1nnc(NC(=O)c2nc(S(=O)(=O)Cc3ccccc3)ncc2Cl)s1	0	0	0	0	0	-7.7	3.0%	0
COc1ccc(-c2nc(SC(C)C(=O)NC3CC3)n[nH]2)cc1 (configuration not stated)	-	0	0	-	-	-	-	-
CC(C)c1nc2oc3c(N(C)CCO)ncnc3c2c2c1CCC2	0	0	0	0	0	-5.7	0	0
Cn1nc(C(=O)N2CCN(c3ccc(Cl)cc3)CC2)c2c1-c1ccccc1S(=O)(=O)C2	0	0	0	0	0	0	-	-
O=[N+]([O-])c1ccc(O)c(/C=N/n2cnc3ccccc32)c1	25	0	0	0	0	-5	0	0
